Test results taken from PubChem BioAssay (NCI).
Compounds without any hit were thinned out: in the full panel of roughly 83,000, 20% have a hit.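 Plates (96-well) were seeded with cells, treated with compound at one concentration, and incubated for 48 hours before percent growth was determined.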 A number with no mark means an inactive call. Activity calls are given as the source filed them. Rule for the calls: active = growth percent below 10; inactive = the rest.

Columns and labels:
Assay in all cases: NCI-60 one-dose screen, 48 h (100 = growth as untreated, 0 = no growth, -100 = all killed)
Conditions in all cases: 10 µM unless noted
SK-MEL-2 melanoma = tested on: SK-MEL-2 melanoma
EKVX NSCLC = tested on: EKVX NSCLC
SN12C renal = tested on: SN12C renal
UO-31 renal = tested on: UO-31 renal
TK-10 renal = tested on: TK-10 renal
ACHN renal = tested on: ACHN renal
CAKI-1 renal = tested on: CAKI-1 renal
A498 renal = tested on: A498 renal
CCRF-CEM leukemia = tested on: CCRF-CEM leukemia
MOLT-4 leukemia = tested on: MOLT-4 leukemia

Row | SMILES | growth (SK-MEL-2 melanoma) | growth (EKVX NSCLC) | growth (SN12C renal) | growth (UO-31 renal) | growth (TK-10 renal) | growth (ACHN renal) | growth (CAKI-1 renal) | growth (A498 renal) | growth (CCRF-CEM leukemia) | growth (MOLT-4 leukemia)
1 | Cc1cc(C)n(Cc2cc(C(C)(C)C)cc(C(C)(C)C)c2)c(=O)c1C#N | 107% | 75.2% | 90% | 80.5% | 107% | 98.4% | 104% | 97% | 87.9% | 76.6%
2 | C#CCn1c(C)cc(C)c(C#N)c1=O | 108% | 99.6% | 100% | 85.6% | 94.2% | 106% | 95.2% | 104% | 99.2% | 111%
3 | Cc1cc2nc3c4cc(N)ccc4n(CCN(C)C)c3nc2cc1C | 17.6% | 16.8% | 8.2% (active) | -6.21% (active) | 41.3% | -9.44% (active) | -3% (active) | 46.3% | 23.8% | 3.65% (active)
4 | O=[N+]([O-])c1cccc(/C=N\Nc2ccccc2)c1 | 42.1% | 59.8% | 74.7% | 47.4% | 98.7% | 41.9% | 59.9% | 101% | 59.5% | 71.5%
5 | CCC(c1ccc(OC)cc1)C(CC)c1ccc(O)c(CN2CCCCC2)c1 (stereo not given) | 79.7% | 64.6% | 66% | 39.6% | 84.6% | 82.3% | 61.6% | 72.8% | 68.7% | 62.7%
6 | CC[C@]12C=CCN3CC[C@@]4(c5cc([C@H]6CCC(=O)N6)c(OC)cc5N(C)[C@H]4[C@@](O)(C(=O)OC)[C@@H]1OC(C)=O)[C@@H]32 | 98.4% [2.5 µM] | 111% [2.5 µM] | 96.9% [2.5 µM] | 86.3% [2.5 µM] | 106% [2.5 µM] | 90% [2.5 µM] | 94.4% [2.5 µM] | 116% [2.5 µM] | 99.6% [2.5 µM] | 102% [2.5 µM]
7 | C[C@H]1[C@@H]2[C@H]3CC[C@@H]4[C@@]5(C)Cc6c([nH]c7ccccc67)C(C)(C)[C@@H]5CC[C@@]4(C)[C@]3(C)CC[C@]23CO[C@]1(C)[C@@H](C(=O)/C=C/c1ccccn1)C3 | 115% | 102% | 87.1% | 60.4% | 123% | 92.4% | 63% | 101% | 63% | 78.8%
8 | CN1CCN(c2ccc3nc(-c4[nH]ncc4Nc4ncnc5[nH]ccc45)[nH]c3c2)CC1 | -27.8% (active) | 2.05% (active) | 2.59% (active) | -9.13% (active) | -9.08% (active) | 0.294% (active) | 1.7% (active) | -45.7% (active) | 4.45% (active) | -13.6% (active)
9 | COC(=O)[C@]12CC[C@@H](C)[C@H](C)[C@@H]1C1=CC(=O)[C@@H]3[C@@]4(C)C[C@@H](OC(C)=O)[C@H](OC(C)=O)[C@@](C)(COC(C)=O)[C@@H]4C(=O)C[C@@]3(C)[C@]1(C)CC2 | 75.6% | 57.8% | 57.1% | 42.5% | 74% | 31.8% | 30.5% | 53% | 17% | 4.9% (active)
10 | CCN(CC)CCCCCNc1cc(OC(=O)c2ccccc2)cc2cccnc12 | 140% | 102% | 95% | 92.5% | 145% | 96.6% | 91% | 81.1% | 93.9% | 55.4%
11 | Cc1ccsc1-c1ccc2c(c1)COC2(CCCN(C)C)c1ccc(F)cc1 (stereo not given) | 85.4% | 65.6% | 56.7% | 39.3% | 73.7% | 62.1% | 38.4% | 86.3% | 39% | 27.3%
12 | O=C1CNCCN1 | 106% | 101% | 97.8% | 91.7% | 100% | 106% | 93.1% | 98% | 99.7% | 94%
13 | COc1cc(/C=N/NC(=S)NNC(=S)NC2CCCCC2)cc(OC)c1OC | 108% | 84.1% | 87.8% | 70.3% | 147% | 94.2% | 77.7% | 96.6% | 88.7% | 73.8%
14 | COc1ccc(CCN2C(=O)C(C)(C)SC2=S)cc1OC | 107% | 94% | 96% | 88.9% | 96.3% | 104% | 88.1% | 99.3% | 92.3% | 101%
15 | O=S(=O)(NCCNc1cc(-c2cn(-c3ccccc3)nc2-c2cccc(O)c2)ccn1)c1ccccc1 | 66.3% | 73.1% | 63.4% | 37.4% | 67.1% | 57.8% | 60.8% | 70.5% | 27.6% | 25.1%
16 | CC1(C)[C@@H](O)CC[C@]2(C)[C@H]3CC[C@@H]4[C@H]5[C@H](C(=O)/C=C/c6ccc(C(F)(F)F)cc6)CC[C@]5(CO)CC[C@@]4(C)[C@]3(C)CC[C@@H]12 | 83.7% | 71.2% | 58.8% | 46.7% | 105% | 25.9% | 47.4% | -1.48% (active) | 28.4% | 14%
17 | COc1cc2c(cc1-c1c(C)noc1C)ncc1nc(C3CC3)n([C@H](C)COC(F)F)c12 | 74.1% | 56.9% | 71.4% | 21.6% | 26.5% | 40.6% | 34.1% | 0.499% (active) | 52% | 42.2%
18 | CN1CCN(CC#CCn2c3c(c4ccccc42)C[C@]2(C)[C@H]4CC[C@@H]5[C@H]6[C@H]7OC(=O)[C@@]6(CCC7(C)C)CC[C@@]5(C)[C@]4(C)CC[C@H]2C3(C)C)CC1 | 118% | 99.2% | 52.8% | 67.2% | 161% | 91.3% | 52.4% | 71.6% | -0.753% (active) | 41.6%
19 | Nc1nc(Br)nc2c1ncn2C1CC(O)C(CO)O1 (stereo not given) | 102% | 71% | 52.1% | 34.1% | 71.2% | 29.8% | 50.9% | 89.4% | 27.4% | 27.7%
20 | Fc1ccc(Nc2ccc3c(OCCCN4CCOCC4)cccc3n2)cc1F | 95.2% | 81.4% | 81.6% | 63.8% | 92.4% | 78.3% | 82.3% | 69.7% | 69.4% | 53%
21 | Fc1ccc(Nc2nnc(-c3ccc(Cl)cc3)o2)cc1 | 106% | 92.1% | 103% | 85.4% | 137% | 107% | 92.8% | 92.8% | 58.4% | 88.4%
22 | Cc1ccc2c(c1)c1nc3cc(C)c(C)cc3nc1n2CCN(C)C | 35.8% | 19.7% | 13.5% | -10.4% (active) | 27.7% | -0.699% (active) | 2.44% (active) | 35.7% | 26.4% | 8.57% (active)
23 | Cn1c(=O)c2c(ncn2CC(=O)Nc2ccc(S(N)(=O)=O)cc2)n(C)c1=O | 104% | 103% | 105% | 88.8% | 91.8% | 111% | 93.8% | 105% | 97.5% | 103%
24 | Cc1ccc(Cc2cnc(NC(=O)/C=C/c3cccc(C)c3)s2)cc1 | 51.6% | 29.4% | 31.4% | 33.7% | 28.3% | 12.1% | 12.5% | -5.43% (active) | 9.04% (active) | 16.7%
25 | COc1ccc2c3c(c4ccccc4cc13)C(=O)N(CCN(C)CCN)C2=O | 22.3% | -48% (active) | -63.3% (active) | -83.7% (active) | -73.8% (active) | -71.6% (active) | 3.18% (active) | -48.8% (active) | -65.1% (active) | -32.5% (active)
26 | CC(=O)O[C@H]1CC[C@@]2(C)C(=CC[C@@H]3[C@@H]2CC[C@]2(C)C(=O)N(O)C(=O)C[C@@H]32)C1 | 80.4% | 102% | 97.2% | 97.4% | 101% | 89.3% | 64.1% | 92.7% | 86% | 79.5%
